A selection: hits, their analogues and other compounds. The true share with any hit is near 17%.
DT40 TDP1 CPT: growth inhibition of DT40 Tdp1-/-;hTDP1 cells with camptothecin (screen for TDP1 inhibitors); chicken DT40 Tdp1-/-;hTDP1 cells + 20 nM CPT, ATP luminescence, 48 h; Potency, µM (series often up to 46.2 µM), hits mostly inhibitors; 420,000 compounds, 12% hits; AID 686979; note: nearly all actives have a fitted effect of over 55% in size
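Chicken DT40 Tdp1-/- cells stably complemented with human TDP1 were seeded at 400 cells/well in medium containing 20 nM camptothecin, exposed to pin-transferred compounds, and grown at 37 °C for at least 48 hr. Viability was read as ATP luminescence.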
ATXN2 expr inh: ATXN2 expression inhibition; Potency, µM (doses to about 57 µM), actives largely listed as inhibitors; 360,000 compounds, 0.72% hits; AID 1745845; HEK-293 ATXN2-luciferase reporter, luminescence, 24 h; note: nearly all actives have a fitted effect of over 55% in size
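qHTS (up to 57 uM final) was run with 24 h compound exposure of reporter cells at 37 °C. Each well was multiplexed: SteadyGlo luminescence measured ATXN2-luciferase expression after a fluorogenic Gly-Phe-AFC viability readout (25 uM final).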
HepG2 viability: counter-screen for TGF-b inhibitors: cytotoxicity in HepG2 cells. HepG2 CAGA-GFP viability, ATP luminescence, 18 h. Potency, µM (top dose mostly 46.1 µM), most hits filed as cytotoxic. 410,000 compounds, 0.76% hits. AID 588856
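CellTiter-Glo luminescence gave cytotoxicity after 18 hours at 37 degrees C. The cells were HepG2 CAGA-GFP in 1% FBS DMEM, stimulated with 500 pg/mL TGF-beta after compound addition. %Activity was normalised to no-cell wells (complete cell-killing) and DMSO (no toxicity), and curves were fitted and classified.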
DT40 TDP1 no CPT: qHTS for Inhibitors of human tyrosyl-DNA phosphodiesterase 1 (TDP1): qHTS in cells in absence of CPT; DT40 Tdp1-/- hTDP1 cells, no CPT, ATP luminescence, 48 h; Potency, µM (highest dose often 46.2 µM), hits mostly inhibitors; 420,000 compounds, 15% hits; AID 686978, 2013; note: nearly all actives have a fitted effect of over 55% in size
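Cells were dispensed at 400 per well, compounds added by pin tool, plates incubated ≥48 hr at 37 °C, then CellTiter-Glo added for 30 min at room temperature before luminescence reading. Line: DT40 Tdp1-/- complemented with hTDP1; camptothecin omitted.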
S2 tox: viability counter-screen for ATXN expression inhibitors | S2 cells (HEK-293 line with an ATXN2-luciferase reporter) viability, CellTiter-Fluor protease fluorescence, 24 h | Potency, µM (doses to about 56.7 µM), actives largely listed as cytotoxic | 400,000 compounds, 0.49% hits | AID 651635; note: nearly all actives have a fitted effect of over 40% in size
TGFb inhibitor: inhibitors of TGF-b signaling. HepG2 CAGA-GFP TGF-b/SMAD3 reporter, GFP fluorescence, 18 h; TGF-beta stimulated, 500 pg/mL final. Potency, µM (series often up to 46.1 µM), usual class: inhibitors. 410,000 compounds, 1.2% hits. AID 588855; note: nearly all actives have a fitted effect of over 65% in size
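Smad-responsive CAGA-GFP expression was quantified in HEPG2 cells exposed to compounds and 500 pg/mL final TGF-beta for 18 h at 37 degrees C; unstimulated wells defined full inhibition.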
Of the large screens only hits and unclear results are named; the others gave an inactive call. Calls come from the whole dose curve; as a rule, active = well fitted curve in the direction sought with a large enough effect; inconclusive = small, poorly fitted or top-dose-only effect, or another doubt; inactive = no such curve, though single readings can be large; an effect the other way counts as inactive or inconclusive.

CCCCn1c(SCC(=O)NCc2cccs2)nc2c1c(=O)n(C)c(=O)n2C	none
CC(C)c1ccc2oc(=O)cc(CN3CCN(c4ccccc4)CC3)c2c1	DT40 TDP1 CPT inconclusive, DT40 TDP1 no CPT inconclusive, TGFb inhibitor inconclusive
O=C(NNC(=O)C12CC3CC(CC(C3)C1)C2)c1cnccn1	DT40 TDP1 CPT inconclusive, DT40 TDP1 no CPT inconclusive, S2 tox inconclusive
COc1ccc(OC)c(CNc2ncnc3onc(-c4ccc(Cl)cc4)c23)c1	DT40 TDP1 CPT 2.6µM, DT40 TDP1 no CPT 2.9µM, S2 tox inconclusive
CN(C(=O)c1ccc(Oc2ccc([N+](=O)[O-])cc2)cc1)C1CCCCC1	DT40 TDP1 CPT inconclusive, DT40 TDP1 no CPT 23µM, TGFb inhibitor inconclusive
Cc1cccc(-c2nc3c4c(-c5ccccc5)c(-c5ccccc5)oc4ncn3n2)c1	none
CN(C)c1ccc(/C=C/c2cnnc3ccccc23)cc1	DT40 TDP1 CPT 7.08µM, DT40 TDP1 no CPT 6.31µM (no result: ATXN2 expr inh, S2 tox)
Cc1ccc(/C=C/C(=O)Nc2nc3ccccc3[nH]2)cc1	DT40 TDP1 CPT 13µM, DT40 TDP1 no CPT inconclusive, S2 tox inconclusive
CCc1ccc(Sc2cc(C(=O)NCCN3CCOCC3)c3ccccc3n2)cc1	DT40 TDP1 CPT inconclusive, DT40 TDP1 no CPT 15µM
CCOC(=O)N1CCN(C(=O)COC(=O)Cc2ccc(Cl)cc2)CC1	none
CCOc1nc(Nc2ccc(F)cc2)nc(N2CCN(c3ccc(OC)cc3)CC2)n1	DT40 TDP1 CPT inconclusive, DT40 TDP1 no CPT 14.6µM, S2 tox inconclusive
CCCC(=O)Nc1ccccc1-c1nnn(CC(=O)Nc2ccc(OCC)cc2)n1	DT40 TDP1 CPT inconclusive, ATXN2 expr inh inconclusive, DT40 TDP1 no CPT 21µM
CCc1cccc(NC(=O)CN(C)S(=O)(=O)c2ccc3c(c2)CCCN3C(C)=O)c1	DT40 TDP1 CPT 20.6µM, DT40 TDP1 no CPT inconclusive, S2 tox inconclusive
NS(=O)(=O)c1ccc(NC(=O)/C=C/c2ccccc2[N+](=O)[O-])cc1	S2 tox inconclusive
CCOC(=O)c1c(C)[nH]c(C)c1S(=O)(=O)N(C)CC(=O)NCc1ccc(Cl)cc1	DT40 TDP1 CPT inconclusive, DT40 TDP1 no CPT inconclusive, TGFb inhibitor inconclusive
Cc1ccc(S(=O)(=O)Oc2cccc(/C=N/n3cnnc3)c2)cc1	DT40 TDP1 CPT 8.2µM, DT40 TDP1 no CPT 8.2µM
C[C@H](NC(=O)N1CCn2c1nc1ccccc12)C(=O)N1CCCCC1	DT40 TDP1 CPT 16.4µM, DT40 TDP1 no CPT inconclusive
CC(C)NC(=S)N/N=C/c1cc(Br)ccc1O	DT40 TDP1 CPT 4.6µM, DT40 TDP1 no CPT 4.6µM, TGFb inhibitor inconclusive
COc1ccc(N(CC(=O)NN=C2CCN(C)CC2)S(=O)(=O)c2ccc(NC(C)=O)cc2)cc1	none
Cc1ccc2onc(CNC(=O)N3CCN(c4cccc(C(F)(F)F)c4)CC3)c2c1	DT40 TDP1 no CPT inconclusive, S2 tox inconclusive
COc1cc(-c2nc3nc[nH]n3c2Nc2ccc(C(C)C)cc2)ccc1O	DT40 TDP1 CPT 23µM, DT40 TDP1 no CPT 7.3µM (no result: ATXN2 expr inh, S2 tox)
CC(=O)NC(c1ccccc1)c1nc(-c2cc3ccccc3o2)cs1 (stereo not given)	DT40 TDP1 CPT 23µM, DT40 TDP1 no CPT inconclusive
CC(C)C(=O)NC(c1cccc([N+](=O)[O-])c1)c1c(O)ccc2ccccc12 (stereo not given)	none
COc1ccccc1C(=O)Nn1c(C)nc2ccccc2c1=O	DT40 TDP1 CPT 10.3µM, DT40 TDP1 no CPT inconclusive
CCCc1cc(-c2[nH]ncc2-c2ccc3c(c2)OCCCO3)c(O)cc1O	DT40 TDP1 CPT inconclusive, ATXN2 expr inh inconclusive, DT40 TDP1 no CPT inconclusive, S2 tox inconclusive, TGFb inhibitor inconclusive
COc1cc2c(c(OC)c1OC)C(=O)CC2	S2 tox inconclusive
CC(C)[C@H](NC(=O)C1CC(=O)N(c2ccc(F)cc2)C1)C(=O)N1CCCCC1 (stereo not given in full)	DT40 TDP1 CPT inconclusive, DT40 TDP1 no CPT inconclusive
CC1CC(C)CN(c2cc(N(C)CCO)c([N+](=O)[O-])c3nonc23)C1 (stereo not given)	DT40 TDP1 no CPT inconclusive, S2 tox inconclusive
Cc1cc(Cl)ccc1NC(=S)NCCC(c1ccccc1)c1ccccc1	DT40 TDP1 CPT 16µM, ATXN2 expr inh inconclusive, DT40 TDP1 no CPT 16µM, S2 tox inconclusive, TGFb inhibitor inconclusive
CN1CCN(S(=O)(=O)c2ccc([N+](=O)[O-])cc2)CC1	none
Cc1ccc(F)c(NC(=O)/C(C#N)=C(\O)c2ccc(C(C)(C)C)cc2)c1	HepG2 viability 13µM, DT40 TDP1 no CPT inconclusive, TGFb inhibitor 13µM (no result: ATXN2 expr inh)
CC(=O)N1CCC2(CC1)OC(=O)C(C)=C2C(=O)Nc1cccc(Cl)c1C	none (no result: ATXN2 expr inh, S2 tox)
COc1ccc(C(NC(=O)c2ccc(-c3ccccc3)cc2)c2ccccc2)cc1 (stereo not given)	DT40 TDP1 CPT 13µM, DT40 TDP1 no CPT 13µM, S2 tox inconclusive
Cc1cccc(N2CCN(Cc3nnc(-c4ccccc4C)o3)CC2C)c1 (stereo not given)	DT40 TDP1 CPT 13µM, DT40 TDP1 no CPT inconclusive
Cc1c(NC(=S)N/N=C/c2ccc(N(C)C)cc2)c(=O)n(-c2ccccc2)n1C	DT40 TDP1 CPT 16.4µM, DT40 TDP1 no CPT inconclusive
CN(C(=O)c1ccc2c(c1)N(Cc1ccc(F)cc1)C(=O)c1ccccc1S2(=O)=O)C1CCCCC1	DT40 TDP1 CPT 23µM, DT40 TDP1 no CPT 16µM, TGFb inhibitor inconclusive
COc1cc2c(NC3CCN(C)CC3)nc(N3CCCN(C)CC3)nc2cc1OCCCCCN(C)C	DT40 TDP1 CPT 11µM, DT40 TDP1 no CPT 14µM, TGFb inhibitor inconclusive (no result: ATXN2 expr inh, S2 tox)
COc1ccc2nc(NC(=O)C3CCN(S(=O)(=O)c4cccnc4)CC3)sc2c1	DT40 TDP1 CPT 12µM, DT40 TDP1 no CPT 15µM
COCCCNC(=O)/C(C#N)=C/c1ccc(F)cc1	none
CCCCCOc1ccc(C(=O)Nc2ccc(N3CCOCC3)cc2N2CCOCC2)cc1	none
Cn1c(C(=O)N2CCCC(C(=O)N3CCN(C(=O)c4ccco4)CC3)C2)cc2sccc21 (stereo not given)	DT40 TDP1 CPT 14.6µM, DT40 TDP1 no CPT inconclusive
